Shiga toxin inh = inhibitors of Shiga toxin in Vero cells | inhibition, % at 38.7 µM | 290,000 tested, 9.2% active | Vero cells, Shiga toxin protein synthesis inhibition reporter; in the data active = inhibition mostly above about 28%, no sharp cut-off; inactive = mostly below about 43%
Pf growth 96h = inhibits malaria parasite growth, 96 h; 320,000 tested, 6.9% active; AID 504834; P. falciparum luciferase reporter growth, 96 h; Potency, µM (titrated, usually from 28.7 µM), actives largely listed as inhibitors
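Luminescence readout: decreased luciferase signal marks inhibited growth of reporter-expressing P. falciparum in infected red cells (2% hematocrit, 0.05% parasitemia final), exposed to compound two generations (96 h, 37 C, 5% CO2).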
Cycloheximide cs = counter-screen hit for Shiga toxin inhibitors, cycloheximide | cell reporter, cycloheximide protein synthesis inhibition counterscreen | max response, % | 300,000 tested, 12% active | AID 2314; in the data active = max response mostly above about 13%, no sharp cut-off; inactive = mostly below about 14%; also: read at 38.3 µM for the half of the compounds with a filed dose
NS1 function inh = influenza NS1 inhibition. Potency, µM (highest dose often 46.1 µM). AID 2326. 270,000 tested, 0.4% active; calls by dose curve; also: actives are rising curves; nearly all actives have a fitted effect of over 50% in size
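S. cerevisiae expressing influenza A NS1, grown in glucose, washed, then diluted 1:100 into pH 6.0 -URA galactose medium with 23 nl compound. Growth recovery read as OD600; NS1-free strain serves as control.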
Sm TGR inh = S. mansoni TGR enzyme inhibition. Q962Y6. purified TGR, DTNB reduction, TNB absorbance 405 nm. 360,000 tested, 3% active. Potency, µM (highest dose often 114 µM), hits mostly inhibitors; also: nearly all actives have a fitted effect of over 60% in size
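TGR 20 nM + NADPH 100 uM (dispensed conc.), cpd preinc 15 min RT; start with NADPH (500 uM addition) then DTNB (15 mM addition). Kinetic TNB absorbance, 405 nm filter. Four-parameter Hill fit across titration.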
Pf growth 48h = P. falciparum growth inhibition at 48 hours (one generation). P. falciparum luciferase growth in erythrocytes, 48 h. Potency, µM (doses to about 28.7 µM), usual class: inhibitors. 310,000 tested, 5.9% active
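First compound was added to culture medium, then infected red cells at 0.1% parasitemia and 2% hematocrit (final). After incubation at 37 C under 5% CO2, luciferase detection reagent was dispensed and light output recorded.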
Hits are given with their value; 0 = inactive; ? = inconclusive; - = not tested or not shown; [ ] = dose if it differs, or a comment. The list is not random: actives were taken first. Their share in the collection is about 21%. Unless noted, calls follow the shape of the dose curve; as a rule, active = well fitted curve in the direction sought with a large enough effect; inconclusive = small, poorly fitted or top-dose-only effect, or another doubt; inactive = no such curve, though single readings can be large; an effect the other way counts as inactive or inconclusive.

SMILES	Shiga toxin inh	Pf growth 96h	Cycloheximide cs	NS1 function inh	Sm TGR inh	Pf growth 48h
CC(=O)N1c2c(cc(Br)cc2S(=O)(=O)N2CCN(C(=O)c3ccco3)CC2)CC1C (configuration not stated)	0	-	0	0	0	10.4µM
CCN1CCN(CCNC(=O)c2ccc(CS(=O)c3ccc(Br)cc3)o2)CC1 (configuration not stated)	0	0	0	0	0	0
Cc1cc(C)c(NC(=O)c2ccc[n+](Cc3ccc([N+](=O)[O-])cc3)c2)c(C)c1	0	?	0	0	0	0
CCc1ccc(NC(=O)c2cnn(-c3ccccc3)c2C)cc1	59.3	0	63.4	0	0	0
CN(C)c1ccc(NC(=O)Nc2ccc3snnc3c2)cc1	45	0	27	0	0	0
Fc1ccccc1CSc1nc2ncc(Br)cc2[nH]1	0	13µM	22	0	0	-
COc1ccc(NC(=O)C(Cc2cc(C)cc(C)c2)C(C)C(=O)O)cc1 (configuration not stated)	0	?	0	0	0	0
CCCNC(=O)c1n[nH]c2c1CC(C(C)(C)CC)CC2 (configuration not stated)	-	?	-	-	0	?
CC(C)CC(=O)NC(Oc1ccc(Cl)cc1)C(Cl)(Cl)Cl (configuration not stated)	0	0	0	0	0	0
O=C(N/N=C/c1ccccc1)c1ccc(-c2ccccc2)cc1	-	0	0	0	0	0
O=C(Nc1ccc(Cl)c(S(=O)(=O)N2CCOCC2)c1)c1cc(-c2ccccn2)nc2ccccc12	0	?	0	-	0	11.7µM
O=C(O)c1ccc2c(c1)C(=O)N([C@H](Cc1ccc3ccccc3c1)C(=O)O)C2=O	0	0	0	-	0	0
CCOC(=O)N1N=C(c2ccc(OC)cc2)CC1(O)C(F)(F)F (configuration not stated)	49	0	42	0	0	0
CC(=O)c1c(Cl)nc2cccc3c2c1-c1ccccc1C3=O	0	0	0	0	0	0
c1ccc(C2CN3CCC2CC3)cc1 (configuration not stated)	0	0	0	0	0	0
COCCCNC(=O)c1sc2ncn(CC(=O)Nc3ccc(C)c(Cl)c3)c(=O)c2c1C	0	0	0	-	0	0
COc1ccc(C2NC(=O)NC(C)=C2C(=O)Nc2cc(C)cc(C)c2)c(OC)c1 (configuration not stated)	-	-	-	-	0	-
Cc1ccccc1Nc1nc(N)nc(COC(=O)c2cccc(S(=O)(=O)N(C)c3ccccc3)c2)n1	0	5.9µM	0	0	0	?
COc1ccccc1CNC(=O)c1ccccc1C(=O)NC(C)(C)C(=O)NCc1ccccc1OC	0	13.1µM	0	0	0	0
CC(C)Cn1c(SC(C)C(=O)NCC2CCCO2)nc2ccc(Cl)cc2c1=O (configuration not stated)	-	?	-	-	0	?
CC1=C[C@H]2OC(=O)[C@@H](C)[C@H]2C[C@@H]2[C@H]1C[C@@H](O)[C@@]2(C)O	0	0	0	0	0	0
Nc1cc(C(=O)OCC(=O)N2CCOCC2)ccc1Cl	58	0	35	0	0	0
CCC1SC(CC)C(=O)N(CC(=O)NCc2ccc(F)cc2)C1=O (configuration not stated)	0	0	0	-	0	0
O=C(Nc1cc(Cl)cc(Cl)c1)c1ccc(F)c(S(=O)(=O)NC2CCCC2)c1	-	-	-	-	0	-
CN=C1S/C(=C\c2ccc(OCC(=O)OC)c(OC)c2)C(=O)N1C	-	0	13.0	0	0	0
SMILES	Shiga toxin inh	Pf growth 96h	Cycloheximide cs	NS1 function inh	Sm TGR inh	Pf growth 48h
CC(=O)c1ccc(NS(=O)(=O)c2ccc(Br)s2)cc1	-	-	-	-	0	-
CCOC(=O)c1c(NC(=S)NC(=O)c2ccc(Cn3cc(Cl)cn3)o2)sc2c1CCCCC2	0	0	0	0	0	0
CCOC(=O)N1N=C(c2ccccc2)CC1(O)C(C)(F)F (configuration not stated)	0	?	0	0	-	0
C/C(=N\Nc1nc(N)cc(Cl)n1)c1cccc(N)c1	39	0	52	0	0	0
COc1ccc(C(=O)NCCn2cc(SCC(=O)NCC3CCCO3)c3ccccc32)cc1OC (configuration not stated)	0	6.6µM	0	0	0	8.3µM
O=C1CC(Cc2ccccc2)C(=O)N1Cc1ccco1 (configuration not stated)	0	11.7µM	0	?	15.8µM	?
COCCNC(=S)NNc1cccc(C(=O)O)c1	66	0	0	-	0	0
COCCNC(=O)C(=O)Nc1ccc(Cl)cc1C	54	?	32	-	0	0
CCc1nnc(NC(=O)C23CC4CC(CC(C4)C2)C3)s1	56	0	24	0	0	0
O=C(CCSc1nc(-c2ccco2)cc(C(F)(F)F)n1)NCc1cccs1	0	?	0	0	0	?
COc1cc(C)ccc1OCCOc1cc(C)ccc1Cl	0	?	0	?	0	0
COc1ccc(OC)c(N(CC(=O)N2CCC(C)CC2)S(=O)(=O)c2ccc(OC)c(OC)c2)c1	0	2.6µM	0	0	0	?
CC(=O)Nc1ccc2nc(NC(=O)c3cccs3)sc2c1	78	0	43	0	0	0
COc1ccc(N2CCN(Cc3nc4c(c(=O)[nH]c(=O)n4C)n3Cc3ccccc3C)CC2)cc1	-	-	-	-	0	-
Cc1cc(C)cc(Nc2ncnc3c2nc2n3CCCC2)c1	-	-	-	-	0	-
CCOC(=O)CCCCC(=O)c1[nH]c(=O)[nH]c1C[n+]1ccc(C)cc1	0	0	0	-	35.5µM	0
CC(=O)c1ccc(OCc2cc(C(=O)N3CCC[C@H]3CO)no2)cc1	0	?	0	0	50µM	0
CCc1ccc(CNC(=O)c2c3c(nc4ccccc24)C(=O)N(C2CCCCC2)C3)cc1	-	-	-	-	0	-
Clc1ccc(OCCn2ccnc2)c(Cl)c1	0	0	0	0	0	?
CCCn1cnc2c(SCC(=O)O)nc(N)nc21	-	-	-	0	-	-
CCOC(=O)c1cccc(NC(=O)c2ccc3nc(CCc4ccccc4)oc3c2)c1	-	-	-	-	0	-
Cc1c(C(=O)Nc2cccnc2Cl)oc2ccccc12	81.3	0	25.7	0	0	0
C[C@@H]1CN=C2N(CCNC(=O)CCC3CCCCC3)[C@H](Cc3ccc(O)cc3)CN21	0	13.1µM	0	0	5.01µM	0
CCc1ccc(-n2nc(CO)c(C(=O)NCc3cccs3)n2)cc1	-	-	-	-	0	-
O=C(Nc1ccc(Cl)cc1)c1cc2c(Cl)nc3ccccc3c2s1	-	-	-	-	0	-
CCOc1ccc(-n2c(-c3ccc(Br)cc3)c[n+]3c2CCCCC3)cc1	0	?	0	-	0	5.2µM
O=C(NCCc1ccccc1)c1oc2ccccc2c1COc1ccccc1	38.7	13.1µM	26.2	0	0	?
C/C(=N\NC(=O)c1ccccn1)C12CC3CC(CC(C3)C1)C2	53.7	0	31.2	0	0	0
Cc1c(C(=O)Nc2cc(F)cc(F)c2)cnn1-c1ccccc1	-	0	51.6	0	0	0
